In PubChem BioAssay (NCI):
Several values for one entry are separate records, joined by “and”; a condition that tells them apart may be missing. Equal values may be shown once. The panel holds about 83,000 compounds, 20% with a hit somewhere; the sample as a whole holds those more often.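 Each cell line was grown in a 96-well plate and treated with one concentration of compound for 48 hours. Values below 10 were considered active.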 Activity calls are given as the source filed them.

Legend:
Assay in all cases: NCI-60 one-dose screen, 48 h (100 = growth as untreated, 0 = no growth, -100 = all killed)
Conditions in all cases: 10 µM unless noted
[1] = tested on: HCT-15 colon
[2] = tested on: HT29 colon
[3] = tested on: SNB-75 CNS
[4] = tested on: SNB-19 CNS
[5] = tested on: U251 CNS
[6] = tested on: PC-3 prostate
[7] = tested on: SK-MEL-5 melanoma
[8] = tested on: UACC-62 melanoma
[9] = tested on: LOX IMVI melanoma
[10] = tested on: SK-MEL-28 melanoma

Measured: growth

Cc1nc(Nc2ccccn2)sc1C1=NNC(c2ccccc2F)C1 (stereo not given)
inactive: [1] 20.8% | [2] 30.4% | [3] 62.3% | [4] 56.1% | [5] 51% | [6] 58.5% | [7] 48.7% | [8] 29.4% | [9] 31.5% | [10] 65.9%

CCc1ccc(SC2c3cc(OC)ccc3Oc3nc(N)c(C#N)c(N)c32)cc1 (stereo not given)
active: [1] -45% | [2] -60.5% | [3] -21.3% | [4] 0.536% | [5] -13.4% | [6] 3.3% | [7] -95.9% | [8] -80.7% | [9] -62.2% | [10] 0.874%

O=C(Nc1ccc(S(=O)(=O)N2CCCCC2)cc1)C(Cl)Cl
inactive: [1] 103% | [2] 109% | [3] 103% | [4] 93.7% | [5] 98% | [6] 107% | [7] 105% | [8] 106% | [9] 100% | [10] 130%

Cc1ccc(C(C)C)cc1Oc1cccc(-c2c(-c3ccc(C(F)(F)F)cc3)ncn2C2CCNCC2)n1
active: [1] -94.1% | [2] -92.1% | [3] -94.1% | [4] -97.2% | [5] -85.3% | [6] -92% | [7] -98.6% | [8] -94.1% | [9] -75.8% | [10] -80.5%

C=CC(=O)Nc1ccc(C(=O)/C=C/c2ccc(N(C)C)cc2)c(O)c1
inactive: [3] 28.1% | [4] 28.2% | [6] 34.4%
active: [1] -17.2% | [2] -37.7% | [5] -56.4% | [7] 2.1% | [8] -25.3% | [9] -60.3% | [10] -6.18%

COc1cc(CNC(=O)C[C@H](C)CCC=C(C)C)ccc1OCc1cn(-c2ccccc2Cl)nn1
active: [7] 5.29%
inactive: [1] 53.8% | [2] 76.7% | [3] 60% | [4] 61.3% | [5] 80.6% | [6] 49.4% | [8] 39.6% | [9] 56.4% | [10] 69.8%

Cc1cc(C)c2[nH]c(=O)c(C(c3nnnn3Cc3ccc4c(c3)OCO4)N3CCN(C)CC3)cc2c1 (stereo not given)
inactive: [1] 110% | [2] 110% | [3] 115% | [4] 101% | [5] 104% | [6] 111% | [7] 107% | [8] 104% | [9] 100% | [10] 105%

Fc1cccc(CNc2nc(SCCN3CCOCC3)nc3c2cnn3CC(Cl)c2ccc(Br)cc2)c1 (stereo not given)
inactive: [3] 42.3% | [4] 42.2% | [5] 25.2% | [6] 25.8% | [8] 28.2% | [10] 46.8%
active: [1] -64.7% | [2] -49.9% | [7] 3.78% | [9] 5.6%

COC(=O)c1c(C(=O)OC)c2ccc3c4ccccc4ccc3n2c1C(=O)OC
inactive: [1] 98.1% | [2] 108% | [3] 95.9% | [4] 81.1% | [5] 97.1% | [6] 98.9% | [7] 98.3% | [8] 93.6% | [9] 104% | [10] 109%

O=C1C=CC(=CC=C2N(Cc3ccc4ccccc4c3)c3ccccc3N2Cc2ccc3ccccc3c2)C=C1
8.3% (active) and 11.1% (inactive): [4]
2.32% (active) and 11.9% (inactive): [8]
inactive: [1] 94.7% and 95.3% | [2] 15.1% and 13.2% | [3] 39.6% and 26.9% | [5] 17.4% and 17.6% | [6] 18.6% and 16.6% | [9] 14.8% and 19.6% | [10] 16.7% and 20.5%
active: [7] -64.3% and -51.3%

CCCSc1nnc(-c2sc3nc4ccccc4n3c2C)o1
inactive: [1] 99.2% | [2] 110% | [3] 95.6% | [4] 99.8% | [5] 113% | [6] 105% | [7] 98.5% | [8] 94.5% | [9] 113% | [10] 110%

COc1ccc(-c2nc3ccc(-c4nnc(SCc5ccccc5)o4)cc3[nH]2)cc1OC
inactive: [1] 35.6% | [2] 52.9% | [4] 28.1% | [6] 50.9% | [7] 39.7% | [10] 30.6%
active: [3] -54.2% | [5] 0.298% | [8] 0.287% | [9] 7.48%

CN1C(=O)/C(=C/c2ccco2)S/C1=N/c1nccs1
inactive: [1] 93.8% | [2] 103% | [3] 97.4% | [4] 99.4% | [5] 111% | [6] 98.1% | [7] 98.9% | [8] 86.7% | [9] 97.7% | [10] 112%

N/C(=N\c1nc2ccc([N+](=O)[O-])cc2s1)NC(=O)Nc1ccccc1Cl
inactive: [1] 28.3% | [2] 62.1% | [3] 24.4% | [4] 49.7% | [6] 69% | [7] 44.7% | [8] 54.8% | [9] 29.6% | [10] 60.5%
active: [5] -0.568%

COc1ccc(N=Nc2c(N)nn3c(-c4cc5ccccc5oc4=O)ccnc23)cc1
inactive: [1] 64.9% | [2] 50.7% | [3] 33.6% | [4] 19.8% | [5] 28.5% | [6] 70.7% | [7] 24% | [8] 47.7% | [9] 57.2% | [10] 45.4%

Cc1cnc2ccc(Oc3ccccc3-c3ccccc3)nn12
inactive: [1] 103% | [2] 108% | [3] 126% | [4] 99.7% | [5] 100% | [6] 105% | [7] 107% | [8] 101% | [9] 97.9% | [10] 113%

CN(C)CCOc1ccc(C(=O)C2[C@H](c3ccc(Cl)cc3)[C@@H](c3ccccc3)NC23C(=O)Nc2ccc(Cl)cc23)cc1 (stereo not given in full)
active: [1] -91.5% | [2] -93.7% | [3] -90.7% | [4] -96.2% | [5] -82.9% | [6] -89.9% | [7] -98.2% | [8] -78.3% | [9] -96.3% | [10] -93.4%

COc1cccc(/C=C/c2nc3ccccc3c(=O)n2CC(=O)Nc2ccccc2)c1
inactive: [1] 67.8% | [2] 58.5% | [4] 40.4% | [6] 76.1% | [7] 73.6% | [8] 67.2% | [9] 26.8% | [10] 76.5%
active: [3] -35.9% | [5] 7.15%

CCCSc1nnc(-c2c(C)nc3sccn23)o1
inactive: [1] 65.8% | [2] 101% | [3] 91.5% | [4] 81.2% | [5] 87.5% | [6] 86.6% | [7] 81.6% | [8] 69.1% | [9] 88.9% | [10] 106%

CCCCCCCCCc1ccc(C(=O)Nc2cc(C)ccc2C(=O)OC)cc1
inactive: [1] 103% | [2] 98.9% | [3] 117% | [4] 106% | [5] 112% | [6] 105% | [7] 102% | [8] 83.7% | [9] 102% | [10] 107%

O=C1Nc2cc(-c3ccc(NS(=O)(=O)c4ccc(F)c(Cl)c4)cc3)ccc2/C1=C/c1ccc[nH]1
active: [2] -18.4% | [5] 2.34% | [9] 0.97%
inactive: [1] 14% | [3] 62.7% | [4] 46.6% | [6] 30.2% | [7] 58.8% | [8] 32.9% | [10] 41.4%

Cn1cc(-c2cc3nc(-c4cn(C)c5ncccc45)cc(N)n3n2)c2cc(F)ccc21
inactive: [1] 69% | [3] 52.9% | [6] 32.5% | [7] 78.2% | [8] 80.3% | [9] 44.4% | [10] 92.8%
active: [2] 6.68% | [4] 8.57% | [5] -41.8%

COc1cc(CNC(=O)[C@]23CCC(C)(C)CC2C2=CCC4[C@@]5(C)CCC(OC(C)=O)C(C)(C)C5CC[C@@]4(C)[C@]2(C)CC3)ccc1OCc1cn(-c2ccc(Cl)cc2Cl)nn1 (stereo not given in full)
inactive: [1] 111% | [2] 98% | [3] 118% | [4] 89.8% | [5] 104% | [6] 98.3% | [7] 103% | [8] 81.4% | [9] 98.3% | [10] 117%

COc1ccc(/C=C/c2nc3ccccc3c(=O)n2CC(=O)Nc2ccccc2)cc1
active: [3] -35%
inactive: [1] 79.9% | [2] 83.3% | [4] 29.1% | [5] 16.3% | [6] 84.7% | [7] 71.6% | [8] 78.6% | [9] 26.9% | [10] 79.1%

CCOC(=O)c1ccc(NC(=S)NC(=O)c2cccc(NC(=O)c3ccc(C)cc3)c2)cc1
active: [5] 2.07%
inactive: [1] 75.3% | [2] 82.5% | [3] 73% | [4] 49.4% | [6] 77.5% | [7] 85.8% | [8] 74.9% | [9] 51.9% | [10] 85.2%
